# From PubChem
# SW480 rerep: DNA re-replication induction in SW480 cells; Potency, µM (highest dose often 46.1 µM), inactives show top-dose re-replication activation, actives largely listed as activators; 340,000 tested, 1.8% active; SW480 DNA re-replication, Hoechst DNA content imaging, 48 h; AID 624297; further: % of control where 0% means no effect; nearly all actives have a fitted effect of over 55% in size
#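 SW480 cells exposed to compounds for 48 hr at 37 C, 5% CO2, then Hoechst-stained 40 min. Nuclear DNA content imaged by fluorescence scanning (405 nm excitation, 500-530 nm emission); re-replication scored as increased high-intensity nuclei.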
# HT1080NT lethal: kills 2HG-producing HT-1080-NT fibrosarcoma cells | Potency, µM (titrated, usually from 46.1 µM), for the others: at the top dose activity, negative = less viability, most hits filed as cytotoxic | AID 686970 | HT-1080-NT fibrosarcoma viability, CellTiter-Glo ATP luminescence, 48 h | 360,000 tested, 1.6% active;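 further: NT is the 2HG producing partner of a matched IDH1 knockdown line; 0% = DMSO-treated cells and -100% = media-only wells without cells; nearly all actives have a fitted effect of over 55% in size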
#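 A 48-hour cytotoxicity screen used HT-1080-NT cells plated 2 hours before compound delivery. ATP-based CellTiter-Glo luminescence measured viability, normalized to DMSO and no-cell controls.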
# MCF10A rereplic: induces DNA re-replication in MCF 10a normal breast cells; MCF 10A DNA re-replication, Hoechst nuclear intensity, 48 h; Potency, µM (titrated, usually from 46.1 µM), inactives show at the top dose activity, positive = re-replication, actives largely listed as activators; 350,000 tested, 2.9% active; further: % of control where 0% means no effect; nearly all actives have a fitted effect of over 50% in size
# HT1080 IDH1KD tx: toxicity to HT-1080 IDH1 knockdown cells (counter line) | HT-1080 IDH1 knockdown viability, ATP luminescence, 48 h | Potency, µM (titrated, usually from 46.1 µM), without a hit: at the highest dose activity, negative = toxicity, most hits filed as cytotoxic | 360,000 tested, 2% active | AID 686971;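 further: 0% = DMSO wells and -100% = cell-free medium wells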
#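 Assay cells: HT-1080 with IDH1 knockdown, 750 per well, RPMI/5% FBS. Exposure: 48 h at 37 °C following 2 h pre-incubation. Read: CellTiter-Glo luminescence; fitted concentration-response, curve class assigned.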
# KB-V1 MDR tox: KB-V1 MDR subline cytotoxicity. Potency, µM (top dose mostly 46.1 µM), usual class: cytotoxic. 400,000 tested, 3.4% active. KB-V1 MDR cells viability, CellTiter-Glo, 72 h. AID 1347076; further: on the % scale 0 is the no-effect control and ±100 the full control effect; nearly all actives have a fitted effect of over 60% in size
#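 KB-V1 cells (P-gp-expressing MDR subline of KB-3-1) in phenol-red-free DMEM with 10% FBS were exposed to library compounds over a concentration series for 72 h at 37 degrees C. Viability read by CellTiter-Glo luminescence; concentration-effect curves fitted after normalization.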
# KB-3-1 tox: KB-3-1 parental cell cytotoxicity | KB-3-1 viability, CellTiter-Glo ATP luminescence, 72 h | Potency, µM (titrated, usually from 46.1 µM), most hits filed as cytotoxic | 400,000 tested, 1.4% active | AID 1347075; further: on the % scale 0 is the no-effect control and ±100 the full control effect; nearly all actives have a fitted effect of over 60% in size
#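 Cytotoxicity measured as CellTiter-Glo luminescence after 72 h at 37 C. Compound titrations were pinned onto drug-naive KB-3-1 parental adenocarcinoma cells grown in DMEM with 10% FBS, and normalized data fitted to concentration-response curves.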
# Active calls of the source: *; i = inactive; ? = inconclusive; · = no result shown; [ ] = another dose, or the depositor's remark. Shown are actives, neighbours in structure and some others; about 7.9% of the full set was active somewhere. The call rests on the fitted dose curve; in most records, active means well fitted curve in the direction sought with a large enough effect; inconclusive means small, poorly fitted or top-dose-only effect, or another doubt; inactive means no such curve, though single readings can be large; an effect the other way counts as inactive or inconclusive. Potency means the concentration at half of the fitted maximal effect.
SMILES,SW480 rerep,HT1080NT lethal,MCF10A rereplic,HT1080 IDH1KD tx,KB-V1 MDR tox,KB-3-1 tox
COc1ccc(-c2noc(N(c3cccc(Cl)c3)c3nc(-c4ccc(OC)c(OC)c4)no3)n2)cc1OC,·,·,·,·,i,i
CCCCn1c(N)c(N(CCOC)C(=O)c2cc(-c3ccccc3Cl)nc3ccccc23)c(=O)[nH]c1=O,20.4%,-1.7%,3.4%,11.4%,i,i
CC(=O)CSc1cc(C)nc2c(-c3ccccc3)c(C)nn12,-2.1%,20.4%,6.6%,11.7%,?,?
CCOC(=O)C1=C(COC(=O)CNC(=O)c2ccc(Cl)cc2Cl)NC(=O)NC1C (centres undefined),-13.4%,-1.9%,2.3%,-3.0%,i,i
Cc1ccc(C(=O)N/N=c2\sc3ccccc3n2C)cc1,0.651µM*,14.3%,?,-2.1%,i,i
Cc1cc(C)c(S(=O)(=O)N2CCCCC2CCNC(=O)C(=O)NCc2cccnc2)c(C)c1 (centres undefined),-5.6%,-0.5%,4.6%,8.0%,8.2µM*,i
Cc1cccc(NC(=O)c2ccccc2O)c1C,-17.9%,?,-1.3%,-18.1%,16.4µM*,i
Nc1nc(N)c2c(ccc3nccc32)[nH]1,20.1%,5.8µM*,?,4.61µM*,i,?
C/C(=N\NC(=O)C(C)Nc1cccc(Cl)c1)c1ccc([N+](=O)[O-])cc1 (centres undefined),-123.9%,0.0%,-80.9%,-14.3%,18.4µM*,i
COc1cccc(-n2c(SCC(=O)N3CCCc4ccccc43)nc3c([nH]c4ccccc43)c2=O)c1,·,·,·,·,i,i
O=C(CSc1n[nH]c(-c2ccccc2Cl)n1)NCCc1ccccc1,·,·,·,·,i,i
Cc1ccc(C)c(S(=O)(=O)Nc2ccc3[nH]c(=O)[nH]c3c2)c1,-9.7%,1.5%,-4.9%,-16.8%,i,i
O=C(NCCc1nc2ccccc2n1Cc1ccc(Cl)cc1)c1ccccc1,·,·,·,·,?,i
CCCN(CC(=O)Nc1ccccc1OC)C(=O)C1=COCCO1,?,-0.4%,2.8%,2.8%,i,i
C[C@@H]1CN([C@@H](C)CO)C(=O)c2cc(Br)cnc2O[C@H]1CN(C)C(=O)c1ccccc1F,·,10.0%,·,6.7%,i,i
CC(=O)Nc1ccc(S(=O)(=O)NNC(=O)c2ccc([N+](=O)[O-])cc2)cc1,-6.5%,0.5%,-2.9%,-1.5%,?,i
CN1CCN(CCNC(=O)c2ccc3nc(-c4ccc(F)cc4)c(-c4ccc(F)cc4)nc3c2)CC1,?,18.4µM*,?,23.1µM*,i,i
CCCS(=O)(=O)Nc1cccc(-c2ccc3nnc(C)n3n2)c1,18.4µM*,-15.6%,-4.1%,-1.4%,i,i
COc1cccc(COC(=O)c2ccc(S(=O)(=O)N3CCC(C)CC3)cc2)c1OC,-30.2%,-4.8%,?,-2.3%,i,i
O=C(c1ccc(O)c(Br)c1)c1cc(Br)ccc1O,4.4%,5.8µM*,?,?,i,i
C=CCn1c(SCC(=O)NC2CC2)nnc1-c1cccc(OC)c1,-4.3%,13.8%,1.2%,0.5%,i,i
C=C1C(=O)OC2C=C(CO)CCC=C(CO)CC(OC(=O)C(C)C)C12 (centres undefined),?,-0.5%,10.3µM*,13µM*,i,?
O=C(Nc1ccc2c(c1)CCC2)c1ccc(F)cc1,-1.8%,4.4%,2.6%,0.0%,i,i
O=C(C1CCC(=O)N(C2CCCC2)C1)N1CCN(Cc2cccc(Cl)c2)CC1 (centres undefined),1.4%,1.5%,7.2%,9.9%,?,i
O=C1CN(C(=O)c2cccc(Br)c2)C(c2ccccc2)c2cc(Cl)ccc2N1 (centres undefined),·,·,·,·,?,i
SMILES,SW480 rerep,HT1080NT lethal,MCF10A rereplic,HT1080 IDH1KD tx,KB-V1 MDR tox,KB-3-1 tox
O=C(Cc1ccccc1)Nc1c2c(nn1-c1cccc(Cl)c1)CS(=O)(=O)C2,-5.4%,-2.4%,18.9%,-29.0%,20.6µM*,i
CCOc1ccc(S(=O)(=O)NCc2ccccn2)cc1NC(=O)c1ccccc1,?,2.59µM*,?,3.26µM*,6.51µM*,2.31µM*
CCOc1ccc2nc(SC3CC(=O)N(c4ccc(C)cc4)C3=O)sc2c1 (centres undefined),?,-3.1%,?,?,i,i
C[C@H]1CN([C@@H](C)CO)C(=O)Cc2cc(NC(=O)Nc3ccccc3)ccc2O[C@H]1CN(C)Cc1ccccc1,-5.1%,-23.9%,?,?,i,?
CCCn1nc(C(=O)NC2CCCC2)c2ccccc2c1=O,-4.9%,-7.6%,-11.9%,14.6%,i,i
CCn1nc(C(=O)NNC(=O)c2ccc(OC(F)F)cc2)c2ccccc2c1=O,-2.0%,1.9%,-2.3%,15.7%,16.4µM*,?
Cc1occc1C(=O)N1CCN(c2ccc(Cl)c(Cl)c2)CC1,7.5%,-0.4%,-5.3%,-16.7%,23.1µM*,i
O=c1[nH]c(=S)ccn1C1OC(CO)C(O)C1O (centres undefined),-2.5%,?,?,-22.0%,?,9.2µM*
CCCCCCCn1ccc(=N)cc1,?,?,?,?,i,4.61µM*
Cc1nn(-c2ccccc2)c(N)c1N=Nc1ccc2ccccc2c1,11.8%,-9.3%,14.7%,-9.2%,i,?
Cc1ccsc1/C=N/NC(=O)c1cccnc1,-4.0%,0.0%,0.8%,-1.6%,i,i
CCOc1ccc(NCc2nnc(SCc3ccccc3Cl)n2-c2ccccc2)cc1,20.3%,?,?,?,20.6µM*,i
O=C(c1ccccc1)N1CCN(CC2CC=CCC2)CC1 (centres undefined),2.8%,2.2%,-177.1%[0.0737 µM],19.0%,i,i
O=c1c(Cl)c(NCc2ccccc2Cl)cnn1C12CC3CC(CC(C3)C1)C2,?,9.2%,?,18.8%,18.4µM*,?
COc1cc2nc(CC(C)C)n(NC(=O)c3ccccc3)c(=O)c2cc1OC,-4.1%,-2.9%,0.8%,-0.3%,7.31µM*,i
O=C(C=Cc1ccc2c(c1)OCO2)c1ccccc1,?,?,18.4µM*,16.4µM*,i,i
